# Measurements: PubChem BioAssay AID485364 (National Center for Advancing Translational Sciences (NCATS), 2010)
# In all, about 360,000 compounds went through this assay and about 11,000 (3.1%) were called active. About 4% were inconclusive and are not listed. Calls follow the shape of the dose curve; as a rule, active = well fitted inhibition curve with a large enough effect; inconclusive = small, poorly fitted or top-dose-only effect; inactive = no such curve, though single readings can be large or run the other way. The entries come from a sample that favours actives as a whole.
# Target: Schistosoma mansoni thioredoxin glutathione reductase (TGR) (UniProt Q962Y6)
# Assay: qHTS Assay for the Inhibitors of Schistosoma Mansoni Peroxiredoxins; also: nearly all actives have a fitted effect of over 60% in size
# Conditions: purified TGR, DTNB reduction, TNB absorbance 405 nm; series mostly up to 114 µM; activity change, negative = inhibition: at the top concentration
# In short: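 First, TGR (20 nM dispensed) and NADPH were mixed with compound. Second, a 15 min room-temperature incubation followed. Third, further NADPH and then DTNB were added to start the reaction. Finally, TNB absorbance was monitored kinetically.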
# % is scaled to controls: 0 for no effect and ±100 for the full control effect; potency is read from the fitted curve at half-maximal effect.
SMILES,"activity change, negative = inhibition",Potency
CCO[C@H]1OC(C(=O)NCc2ccccc2)=C[C@@H](c2coc3ccccc3c2=O)[C@@H]1CCCO,-1.2% (inactive),–
O=S(=O)(Nc1ccc2nc(-c3ccco3)[nH]c2c1)c1ccccc1,–,10 µM (active)
CCCCOc1ccc(C(=O)N2CC(=O)Nc3ccc(Br)cc3C2c2ccc(F)cc2)cc1 (stereo unspecified),3.05% (inactive),–
CC(=O)C1=C(C)NC(=O)NC1c1ccc2c(c1)OCO2 (stereo unspecified),0.759% (inactive),–
CC(C)c1ccc(NC(=O)Cn2nnc(C(=O)NCCc3ccccc3)c2N)cc1,0.776% (inactive),–
COc1ccc(C)cc1N(C)C(=O)c1c(C)oc2ncnc(N3CCOCC3)c12,0.0621% (inactive),–
CCc1cccc(CC)c1NC(=S)NCc1ccc2[nH]c(C)cc2c1,4.53% (inactive),–
Cn1c(=O)c2c(nc(SCC(=O)Nc3ccc(F)cc3)n2Cc2ccc(Cl)cc2)n(C)c1=O,-12% (inactive),–
O=S(=O)(NCCS(=O)(=O)N1CCN(c2ccccc2)CC1)c1ccc(Cl)cc1,-1.31% (inactive),–
O=C1Oc2ccccc2C(=O)/C1=C/c1ccccc1O,–,2 µM (active)
COc1ccc(C(=O)COC(=O)CCCC(=O)Nc2cc(C(F)(F)F)ccc2Cl)cc1,-11.9% (inactive),–
CCOC(=O)c1c(S(=O)(=O)N2CCCC(C(=O)NCc3cccc(C)c3)C2)c(C)n(C)c1C (stereo unspecified),7.51% (inactive),–
CN1C(=O)/C(=C\c2cc(Br)cs2)c2ccccc21,-1.32% (inactive),–
Cc1cccc(-n2c(O)c(C=NC34CN5CN(CN(C5)C3)C4)c(=O)[nH]c2=O)c1,–,7.94 µM (active)
O=C(CCS(=O)(=O)c1cc(Br)cc2c1N(C(=O)C1CC1)CC2)Nc1ccc(Br)cc1F,-9.17% (inactive),–
COc1ccc(Cl)cc1NC(=O)c1sc2nc3c(cc2c1N)CN(C)CC3,0.374% (inactive),–
COc1ccc(N=C2SC(C(=O)Nc3ccc(F)cc3)CC(=O)N2C)cc1 (stereo unspecified),-2.04% (inactive),–
COC(c1ccccc1)c1nnc(CCC(=O)N2CCN(CCOc3ccccc3)CC2)o1 (stereo unspecified),0.259% [at 57.1 µM] (inactive),–
CCc1cc2c(cc(C(=O)OC)n2Cc2nc(-c3ccc(C)cc3)oc2C)s1,6.16% (inactive),–
CSc1sc(C(=O)NC(=O)NCc2cccnc2)c(C)c1-c1ccon1,-0.382% (inactive),–
COc1ccc(NC2CC(=O)N(C)C2=O)cc1 (stereo unspecified),–,15.8 µM (active)
COc1ccc(-c2nc3sc(CCNS(=O)(=O)c4ccc(F)c(C)c4)c(C)n3n2)cc1,6.57% (inactive),–
Cc1c(Cl)cccc1NC(=O)Nc1ccc(C(=O)N2CCCC2)cc1,4.88% (inactive),–

SMILES,"activity change, negative = inhibition",Potency
COc1ccc(S(=O)(=O)NCCCCOc2ccc(Cl)cc2)cc1,-4.78% (inactive),–
COc1ccc(C(=O)NN2C(=O)C3C(c4ccccc4)C=CC(c4ccccc4)C3C2=O)cc1 (stereo unspecified),0.253% (inactive),–
C#Cc1ccc([C@@H]2C=C(C(=O)O)O[C@H](OCCCCO)C2)cc1,–,39.8 µM (active)
COC(=O)c1cc(C(=O)N(Cc2ccccc2)c2ccccn2)cc([N+](=O)[O-])c1,-1.34% (inactive),–
COc1ccc(C2CC(c3cccs3)=NN2c2ccc(F)cc2)cc1OC (stereo unspecified),–,56.2 µM (active)
CC(C)N(C)C(=O)CCc1nnc(CCc2c[nH]c3ccccc23)o1,10.5% (inactive),–
COc1ccc(NC(=O)CN(C)C(=O)c2n[nH]c3ccccc23)cc1,1.25% (inactive),–
COc1ccc(N2C(=O)C3CCCN3C2c2cccs2)cc1 (stereo unspecified),9.2% (inactive),–
N=C1C(c2nc3ccccc3[nH]2)=C(O)CN1NC(=O)c1c[nH]c2ccccc12,-7.22% (inactive),–
Cc1noc(C)c1C(=O)NCC1COc2ccccc2O1 (stereo unspecified),14.9% (inactive),–
Cc1ccc(NC(=O)c2oc3ccc(S(=O)(=O)N4CCCCC4)cc3c2C)cc1Cl,7.17% (inactive),–
Cc1ccc(-c2csc(-c3c[nH]c4ccccc34)n2)cc1,11.5% (inactive),–
COc1ccccc1CNC(=O)c1ccccc1NC(=O)c1nsc2ccccc12,0.625% (inactive),–
COc1ccccc1Nc1nc(N)nc(N)c1S(=O)(=O)c1ccccc1,4.24% (inactive),–
Cc1ccc(-c2nn(-c3cccc(F)c3)cc2CNCCc2ccncc2)o1,-22.6% (inactive),–
Cc1ccc(SC(CC(=O)c2ccc(C(C)(C)C)cc2)C(=O)O)cc1 (stereo unspecified),–,2 µM (active)
COc1ccccc1OCCNC(=O)c1cc([N+](=O)[O-])cc([N+](=O)[O-])c1,-14.8% (inactive),–
Cc1ccc(C2C=C(c3ccc(Cl)cc3)Nc3nc(NC(=O)CCC(=O)O)nn32)cc1 (stereo unspecified),–,17.8 µM (active)
COc1ccc(-c2nc3sc(CCNC(=O)C(C)(C)C)c(C)n3n2)cc1,-1.4% (inactive),–
CC1(C)Cc2ccccc2-c2[nH]c(=S)[nH]c(=O)c21,-2.97% (inactive),–
O=C(NCCc1ccccc1)c1ccc2c(c1)N(Cc1ccc(F)cc1)C(=O)c1ccccc1S2(=O)=O,-1.62% (inactive),–
COc1cc2nc(SCc3ccc(F)cc3)n3nc(CCn4c(C)nc5ccccc54)nc3c2cc1OC,4.89% (inactive),–
CCOC(=O)C1Cn2c(nc3c(c2=O)C(C)(CC)Cc2ccccc2-3)S1 (stereo unspecified),-10.3% (inactive),–
